Measured values from the supplement of paper PMC11732987, “Enantioselective OTUD7B fragment discovery through chemoproteomics screening and high-throughput optimisation” (Communications Chemistry, 2025).

Legend:
Assay in all cases: log2 ratio of Biotin-Ahx-Ub-VS probe labelling (fragment/DMSO); higher = less target engagement (more negative = stronger competition), active = hit call of the paper (q ≤ 0.05, log2 ratio ≤ -1)
Conditions in all cases: compound concentration: 200 uM; treatment time: 3 h
ALG13 = target: T1, ALG13 (UniProt Q9NP73)
T1 sequence (whole entry): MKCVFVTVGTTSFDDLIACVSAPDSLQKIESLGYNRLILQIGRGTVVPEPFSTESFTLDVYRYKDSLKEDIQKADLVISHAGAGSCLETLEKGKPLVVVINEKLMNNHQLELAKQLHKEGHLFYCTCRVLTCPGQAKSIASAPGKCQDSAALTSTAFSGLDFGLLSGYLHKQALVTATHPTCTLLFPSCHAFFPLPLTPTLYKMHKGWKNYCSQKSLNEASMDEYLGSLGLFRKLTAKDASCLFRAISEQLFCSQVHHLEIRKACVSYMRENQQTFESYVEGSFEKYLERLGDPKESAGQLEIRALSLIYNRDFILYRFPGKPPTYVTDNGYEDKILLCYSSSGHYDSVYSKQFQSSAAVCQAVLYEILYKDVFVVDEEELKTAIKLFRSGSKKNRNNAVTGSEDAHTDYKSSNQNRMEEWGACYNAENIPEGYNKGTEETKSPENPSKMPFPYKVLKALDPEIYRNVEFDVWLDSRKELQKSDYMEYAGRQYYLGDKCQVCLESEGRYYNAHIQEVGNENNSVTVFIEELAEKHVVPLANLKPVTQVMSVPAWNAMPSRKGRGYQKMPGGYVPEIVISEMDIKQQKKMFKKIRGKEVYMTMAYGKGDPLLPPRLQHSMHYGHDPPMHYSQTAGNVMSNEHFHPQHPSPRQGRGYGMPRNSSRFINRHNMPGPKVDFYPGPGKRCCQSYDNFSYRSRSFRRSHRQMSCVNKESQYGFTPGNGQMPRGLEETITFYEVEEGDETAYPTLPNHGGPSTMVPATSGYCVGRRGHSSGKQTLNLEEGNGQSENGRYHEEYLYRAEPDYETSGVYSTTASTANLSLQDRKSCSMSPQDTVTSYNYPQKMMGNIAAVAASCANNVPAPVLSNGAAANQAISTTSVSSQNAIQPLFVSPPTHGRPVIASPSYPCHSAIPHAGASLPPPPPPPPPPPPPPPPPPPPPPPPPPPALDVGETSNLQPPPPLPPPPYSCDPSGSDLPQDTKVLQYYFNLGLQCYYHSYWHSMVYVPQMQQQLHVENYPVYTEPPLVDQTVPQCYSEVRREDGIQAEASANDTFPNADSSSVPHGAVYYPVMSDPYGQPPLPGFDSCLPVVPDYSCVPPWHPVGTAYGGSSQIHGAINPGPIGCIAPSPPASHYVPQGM
Summary of the method: (§1)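 Fragment (200 µM) or vehicle was incubated for 3 h with triplicate HEK293T lysate samples of 495 µg, which were then treated with Biotin-Ahx-Ub-VS at 0.5 µM final for 1 h. Labelled DUBs were enriched on NeutrAvidin, digested with LysC and trypsin, and analysed by diaPASEF LC-MS/MS. Values are average log2 fragment/vehicle ratios from an unpaired t-test on global-median-normalised Spectronaut label-free quantities, using proteins with ≥2 unique peptides.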

ATXN3 = ATXN3 (UniProt P54252)
Summary of the method: as §1

BAP1 = target: T2, BAP1 (UniProt Q92560)
T2 sequence (whole entry): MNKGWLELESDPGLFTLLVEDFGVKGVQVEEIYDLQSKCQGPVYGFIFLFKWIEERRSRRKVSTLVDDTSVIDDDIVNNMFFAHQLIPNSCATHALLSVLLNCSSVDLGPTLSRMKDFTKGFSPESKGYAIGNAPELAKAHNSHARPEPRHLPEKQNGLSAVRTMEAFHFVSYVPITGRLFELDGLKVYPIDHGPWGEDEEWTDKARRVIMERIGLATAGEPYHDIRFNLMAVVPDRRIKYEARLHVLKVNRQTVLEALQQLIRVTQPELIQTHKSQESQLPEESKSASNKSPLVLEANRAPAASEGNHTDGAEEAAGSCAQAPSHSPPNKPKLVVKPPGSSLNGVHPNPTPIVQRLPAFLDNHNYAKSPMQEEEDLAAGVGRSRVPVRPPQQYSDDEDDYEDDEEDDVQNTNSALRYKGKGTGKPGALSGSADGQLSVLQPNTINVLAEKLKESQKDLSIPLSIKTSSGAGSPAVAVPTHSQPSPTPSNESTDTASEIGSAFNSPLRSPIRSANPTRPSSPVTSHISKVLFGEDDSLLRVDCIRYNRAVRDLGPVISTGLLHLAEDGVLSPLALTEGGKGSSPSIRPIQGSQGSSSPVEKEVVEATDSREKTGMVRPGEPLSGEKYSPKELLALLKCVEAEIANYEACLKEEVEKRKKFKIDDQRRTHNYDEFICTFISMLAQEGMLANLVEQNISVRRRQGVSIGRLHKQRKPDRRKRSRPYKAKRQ
Summary of the method: as §1

EIF3F = EIF3F (UniProt O00303)
Summary of the method: as §1

EIF3H = EIF3H (UniProt O15372)
Summary of the method: as §1

FAM105A = target: T3, FAM105A (UniProt Q9NUU6)
T3 sequence (whole entry): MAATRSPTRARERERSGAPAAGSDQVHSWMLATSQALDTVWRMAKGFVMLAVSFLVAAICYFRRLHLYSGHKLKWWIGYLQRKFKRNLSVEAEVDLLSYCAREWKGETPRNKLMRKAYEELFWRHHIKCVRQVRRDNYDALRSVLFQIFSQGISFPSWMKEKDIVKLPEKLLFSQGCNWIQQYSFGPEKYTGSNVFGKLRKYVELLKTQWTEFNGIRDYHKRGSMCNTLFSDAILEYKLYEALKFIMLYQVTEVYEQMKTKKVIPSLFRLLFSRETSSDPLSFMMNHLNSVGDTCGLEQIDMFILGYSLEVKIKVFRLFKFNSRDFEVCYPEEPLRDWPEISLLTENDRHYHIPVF
Summary of the method: as §1

OTUB1 = OTUB1 (UniProt Q96FW1)
Summary of the method: as §1

OTUD4 = target: T4, OTUD4 (UniProt Q01804)
T4 sequence (whole entry): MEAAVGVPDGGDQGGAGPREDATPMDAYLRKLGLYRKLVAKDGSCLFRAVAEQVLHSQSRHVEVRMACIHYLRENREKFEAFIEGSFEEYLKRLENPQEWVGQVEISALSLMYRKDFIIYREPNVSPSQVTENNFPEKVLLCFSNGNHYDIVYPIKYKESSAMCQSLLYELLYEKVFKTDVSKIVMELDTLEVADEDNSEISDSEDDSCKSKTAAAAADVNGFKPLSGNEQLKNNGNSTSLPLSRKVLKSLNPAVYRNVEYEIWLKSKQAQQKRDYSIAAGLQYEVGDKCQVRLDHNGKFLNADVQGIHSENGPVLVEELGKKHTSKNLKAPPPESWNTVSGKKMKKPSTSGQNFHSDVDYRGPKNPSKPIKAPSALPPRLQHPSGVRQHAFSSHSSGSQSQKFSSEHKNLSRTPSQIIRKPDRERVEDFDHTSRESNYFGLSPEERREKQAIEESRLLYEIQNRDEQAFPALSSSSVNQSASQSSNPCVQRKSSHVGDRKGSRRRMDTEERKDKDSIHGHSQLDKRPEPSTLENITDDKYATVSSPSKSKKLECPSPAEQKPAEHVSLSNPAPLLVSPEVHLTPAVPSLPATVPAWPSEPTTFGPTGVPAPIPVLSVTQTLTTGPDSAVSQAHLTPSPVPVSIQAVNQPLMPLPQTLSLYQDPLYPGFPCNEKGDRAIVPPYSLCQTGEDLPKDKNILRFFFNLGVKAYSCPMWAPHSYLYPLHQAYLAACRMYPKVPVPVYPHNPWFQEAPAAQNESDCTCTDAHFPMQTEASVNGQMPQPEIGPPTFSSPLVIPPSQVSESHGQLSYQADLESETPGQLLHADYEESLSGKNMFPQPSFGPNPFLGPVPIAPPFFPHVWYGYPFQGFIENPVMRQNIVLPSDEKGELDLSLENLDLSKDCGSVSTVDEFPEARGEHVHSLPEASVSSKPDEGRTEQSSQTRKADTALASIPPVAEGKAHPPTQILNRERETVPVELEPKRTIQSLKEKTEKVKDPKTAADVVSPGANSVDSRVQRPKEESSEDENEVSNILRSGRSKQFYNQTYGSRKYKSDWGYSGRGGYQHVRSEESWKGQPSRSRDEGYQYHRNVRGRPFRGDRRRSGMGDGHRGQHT
Summary of the method: as §1

OTUD5 = target: T5, OTUD5 (UniProt Q96G74)
T5 sequence (whole entry): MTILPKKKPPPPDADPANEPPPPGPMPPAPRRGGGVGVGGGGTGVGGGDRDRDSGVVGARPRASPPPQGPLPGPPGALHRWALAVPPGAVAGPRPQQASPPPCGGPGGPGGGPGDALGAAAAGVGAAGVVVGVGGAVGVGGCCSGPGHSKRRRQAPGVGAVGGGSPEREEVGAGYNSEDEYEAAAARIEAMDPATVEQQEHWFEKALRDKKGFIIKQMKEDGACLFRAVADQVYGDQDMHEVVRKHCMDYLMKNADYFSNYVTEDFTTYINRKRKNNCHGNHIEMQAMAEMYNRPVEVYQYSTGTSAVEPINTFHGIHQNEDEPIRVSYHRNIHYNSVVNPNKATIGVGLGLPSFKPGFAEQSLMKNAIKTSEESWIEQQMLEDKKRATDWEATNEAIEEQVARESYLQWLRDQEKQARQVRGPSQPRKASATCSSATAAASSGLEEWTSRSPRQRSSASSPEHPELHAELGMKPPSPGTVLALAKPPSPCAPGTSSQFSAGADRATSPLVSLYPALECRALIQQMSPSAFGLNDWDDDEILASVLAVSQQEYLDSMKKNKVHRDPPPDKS
Summary of the method: as §1

Measured: log2 ratio of Biotin-Ahx-Ub-VS probe labelling

ATXN3, sequence (P54252 whole entry): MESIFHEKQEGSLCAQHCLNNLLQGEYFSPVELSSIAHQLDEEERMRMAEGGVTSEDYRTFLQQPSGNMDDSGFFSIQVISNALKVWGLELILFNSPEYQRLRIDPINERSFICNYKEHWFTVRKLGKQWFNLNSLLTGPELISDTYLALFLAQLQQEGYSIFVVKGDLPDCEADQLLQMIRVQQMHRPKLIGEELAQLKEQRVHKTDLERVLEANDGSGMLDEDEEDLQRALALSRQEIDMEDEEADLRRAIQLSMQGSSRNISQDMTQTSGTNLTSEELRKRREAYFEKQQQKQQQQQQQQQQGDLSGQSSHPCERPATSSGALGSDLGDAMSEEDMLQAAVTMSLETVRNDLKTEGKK
EIF3F, sequence (O00303 whole entry): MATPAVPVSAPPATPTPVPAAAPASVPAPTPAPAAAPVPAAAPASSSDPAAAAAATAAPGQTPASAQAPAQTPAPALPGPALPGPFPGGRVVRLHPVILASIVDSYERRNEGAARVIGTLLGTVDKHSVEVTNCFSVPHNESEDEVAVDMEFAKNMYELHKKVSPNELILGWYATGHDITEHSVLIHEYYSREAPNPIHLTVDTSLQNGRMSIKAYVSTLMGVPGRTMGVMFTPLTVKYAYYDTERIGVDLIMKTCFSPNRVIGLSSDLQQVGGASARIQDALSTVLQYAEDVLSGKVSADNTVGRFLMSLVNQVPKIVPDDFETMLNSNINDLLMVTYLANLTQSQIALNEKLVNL
EIF3H, sequence (O15372 whole entry): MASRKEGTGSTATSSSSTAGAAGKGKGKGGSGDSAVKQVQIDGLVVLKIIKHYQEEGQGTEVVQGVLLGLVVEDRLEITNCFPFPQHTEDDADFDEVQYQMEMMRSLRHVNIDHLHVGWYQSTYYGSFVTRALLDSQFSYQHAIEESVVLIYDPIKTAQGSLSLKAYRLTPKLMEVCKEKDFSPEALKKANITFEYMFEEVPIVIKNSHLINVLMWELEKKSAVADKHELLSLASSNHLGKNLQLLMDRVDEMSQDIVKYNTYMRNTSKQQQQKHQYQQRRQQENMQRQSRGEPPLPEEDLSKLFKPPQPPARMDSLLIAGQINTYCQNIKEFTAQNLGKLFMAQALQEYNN
OTUB1, sequence (Q96FW1 whole entry): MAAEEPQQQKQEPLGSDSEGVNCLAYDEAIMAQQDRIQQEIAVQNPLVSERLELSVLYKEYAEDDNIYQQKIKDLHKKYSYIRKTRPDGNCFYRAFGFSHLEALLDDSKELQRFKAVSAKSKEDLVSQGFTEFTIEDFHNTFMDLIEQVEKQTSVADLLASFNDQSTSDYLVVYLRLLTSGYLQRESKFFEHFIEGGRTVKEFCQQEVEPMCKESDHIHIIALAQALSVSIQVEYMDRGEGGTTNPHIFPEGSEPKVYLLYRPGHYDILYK

Cc1noc(N2CCN(C(=O)CCl)CC2)n1.Cl
inactive: ALG13 -0.0651 | ATXN3 -0.811 | BAP1 -0.867 | EIF3F 0.106 | EIF3H -0.241 | FAM105A 0.317 | OTUB1 0.11 | OTUD4 -0.163 | OTUD5 -0.0833
